Sampled rows, rich in hits. Any-hit rate of the full collection: about 19%.
TDP1 cell noCPT = qHTS for Inhibitors of human tyrosyl-DNA phosphodiesterase 1 (TDP1): qHTS in cells in absence of CPT | DT40 Tdp1-/- hTDP1 cells, no CPT, ATP luminescence, 48 h | Potency, µM (highest dose often 46.2 µM), inactives show top-dose activity change, negative = growth inhibition, most hits filed as inhibitors | 420,000 tested, 15% active; also: nearly all actives have a fitted effect of over 55% in size
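Camptothecin absent (DMSO only). Human TDP1-complemented DT40 knockout cells, 400 cells/well, 37 °C for minimum 48 hr; ATP measured via CellTiter-Glo, 30 min dark incubation, luminescence.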
TDP1 inh = qHTS Assay for Inhibitors of Tyrosyl-DNA Phosphodiesterase (TDP1); 350,000 tested, 0.28% active; AID 485290, 2010; recombinant TDP1, AlphaScreen DNA substrate cleavage; Potency, µM (doses to about 130 µM), without a hit: at the highest dose activity change, negative = inhibition, usual class: inhibitors; Tyrosyl-DNA phosphodiesterase 1 (Homo sapiens), Q9NUW8; also: nearly all actives have a fitted effect of over 40% in size
Target sequence (Q9NUW8 whole entry, looked up): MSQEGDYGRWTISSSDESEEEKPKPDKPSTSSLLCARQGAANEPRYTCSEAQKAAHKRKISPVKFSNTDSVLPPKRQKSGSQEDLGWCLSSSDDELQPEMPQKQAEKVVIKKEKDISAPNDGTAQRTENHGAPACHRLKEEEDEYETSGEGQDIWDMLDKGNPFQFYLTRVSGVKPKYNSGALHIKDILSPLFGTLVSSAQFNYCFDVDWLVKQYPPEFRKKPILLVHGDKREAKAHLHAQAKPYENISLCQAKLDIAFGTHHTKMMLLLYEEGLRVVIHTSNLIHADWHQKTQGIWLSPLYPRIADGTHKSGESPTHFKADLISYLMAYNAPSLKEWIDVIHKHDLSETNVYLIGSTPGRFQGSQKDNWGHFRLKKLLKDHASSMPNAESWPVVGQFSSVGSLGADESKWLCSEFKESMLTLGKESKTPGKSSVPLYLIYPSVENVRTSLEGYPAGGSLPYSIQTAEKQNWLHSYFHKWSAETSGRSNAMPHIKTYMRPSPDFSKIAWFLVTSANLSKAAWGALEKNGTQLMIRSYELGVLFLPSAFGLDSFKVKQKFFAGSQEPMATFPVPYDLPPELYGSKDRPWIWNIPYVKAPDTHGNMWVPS
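Enzyme-compound mixtures sat 15 min at room temperature, followed by a 5 min reaction with 15 nM final substrate and 10 min with AlphaScreen beads. Recombinant human Tdp1 was used at 1 nM final.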
RORgamma inh = qHTS for inhibitors of ROR gamma transcriptional activity | Potency, µM (doses to about 53.6 µM), without a hit: at the top dose activity change, negative = inhibition, actives largely listed as inhibitors | Drosophila S2 Gal4-RORgamma UAS-luciferase reporter, 20 h | AID 2551, 2010 | 310,000 tested, 5.4% active | Nuclear receptor ROR-gamma (Mus musculus), P51450; also: nearly all actives have a fitted effect of over 60% in size
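Compounds are pin-transferred onto Drosophila Schneider cells expressing a copper-inducible Gal4–ROR gamma transactivation domain fusion. After 1 hr, copper sulfate is added to 700 uM final; luciferase is read 20 hr later.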
DT40 TDP1 CPT = qHTS for Inhibitors of human tyrosyl-DNA phosphodiesterase 1 (TDP1): qHTS in cells in presence of CPT | chicken DT40 Tdp1-/-;hTDP1 cells + 20 nM CPT, ATP luminescence, 48 h | Potency, µM (highest dose often 46.2 µM), inactives show top-dose activity change, negative = growth inhibition, usual class: inhibitors | 420,000 tested, 12% active; also: nearly all actives have a fitted effect of over 55% in size
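Chicken DT40 Tdp1-/- cells stably complemented with human TDP1 were seeded at 400 cells/well in medium containing 20 nM camptothecin, exposed to pin-transferred compounds, and grown at 37 °C for at least 48 hr. Viability was read as ATP luminescence.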
Gal4-VP16 FLuc = VP16 counterscreen qHTS for inhibitors of ROR gamma transcriptional activity; Potency, µM (titrated, usually from 53.6 µM), for the others: at the top dose activity, negative = inhibition, hits mostly inhibitors; Drosophila S2 Gal4-VP16 UAS-luciferase, luminescence, 20 h; 310,000 tested, 3.5% active; AID 2546, 2010;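 also: Gal4-VP16 expression switched on by copper sulfate through the metallothionein promoter; nearly all actives have a fitted effect of over 50% in size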
The depositor's hits bear a star; ? = inconclusive; / = no result given; [ ] = remark or other dose. Calls follow the shape of the dose curve; as a rule, active = well fitted curve in the direction sought with a large enough effect; inconclusive = small, poorly fitted or top-dose-only effect, or another doubt; inactive = no such curve, though single readings can be large; an effect the other way counts as inactive or inconclusive. % is scaled to controls: 0 for no effect and ±100 for the full control effect; potency is read from the fitted curve at half-maximal effect.

SMILES | TDP1 cell noCPT | TDP1 inh | RORgamma inh | DT40 TDP1 CPT | Gal4-VP16 FLuc
CCCCCCCC1(C)NC(=O)NC1=O (configuration not stated) | -12% | -1% | 6% | -1% | -1%
COc1ccc(NC(=O)Nc2ccc(O)c3ccccc23)cc1 | 13µM* | / | / | 5.8µM* | /
O=c1ccsn1Cc1ccccc1 | 0.65µM* | 14% | 2.2µM* | 0.29µM* | 4.5µM*
O=[N+]([O-])c1ccc(S(=O)(=O)CC2CSc3nc4ccccc4n32)cc1 (configuration not stated) | 12µM* | 0% | -25% | 13µM* | ?
Cc1[nH]c2ccccc2c1C(=O)C(=O)N1CC=C(c2ccccc2)CC1 | 23µM* | -3% | 19% | 15µM* | 3%
Cc1ccc(N2C(=O)CCSC23C(=O)Nc2ccccc23)cc1 (configuration not stated) | -18% | 5% | 9% | -26% | -9%
CC(=O)N1c2ccc(S(=O)(=O)NCCC(=O)Nc3ccc(C)c(F)c3)cc2CC1C (configuration not stated) | 21µM* | 2% | 24% | ? | -11%
CC(C)(C)/C(O)=C(/C#N)c1nc2ccccc2[nH]1 | ? | 8% | 11µM* | ? | ?
Cc1ccc(CN2CN(S(=O)(=O)c3cccs3)c3nc4ccccc4nc32)cc1 | 21µM* | 5% | 19% | 16µM* | -20%
C=CC[n+]1c(-c2ccc(Cl)cc2Cl)csc1Nc1ccc(NC(C)=O)cc1 | 21µM* | 10% | ? | ? | -7%
S=C(NCc1ccccc1)N1CCN(c2cccc(Cl)c2)CC1 | ? | -3% | ? | -12% | -27%
Cc1cccc(-n2c(SCC(=O)c3ccccc3)nnc2-c2ccc(Br)cc2)c1 | 18µM* | 5% | / | 16µM* | /
CN(Cc1ccccc1)C(=C(Cl)Cl)/C(=C1/NCCN1C)[N+](=O)[O-] | 9% | 3% | -1% | -8% | 0%
COc1ccccc1C(=O)Nc1c(C(=O)N2CCN(c3ccc(F)cc3)CC2)oc2ccccc12 | -10% | 4% | / | -17% | /
CC1CN(C(=S)SCC(=O)c2ccc([N+](=O)[O-])cc2)CC(C)O1 (configuration not stated) | 5.2µM* | / | 18% | 2.6µM* | 3%
Cc1nc(CSc2n[nH]c(=O)n2-c2cccc(F)c2)cs1 | -1% | 3% | 0% | 10% | 9%
NC(=O)NN=C1CC2CC1C1C=CCC21 (configuration not stated) | -26% | / | / | -2% | /
CCc1ccc(C(=O)N2CCN(c3ccc(NC(=O)c4ccco4)cc3)CC2)cc1 | ? | 1% | / | ? | /
CCn1c(-c2cc(-c3cc(C)ccc3C)nc3ccccc23)n[nH]c1=S | ? | 4% | ? | ? | -1%
CC(C)OC(=O)c1cccc(NC(=O)c2ccccc2)c1 | 13µM* | -2% | ? | 13µM* | -6%
CCCN1C(=O)C2(c3ccccc31)c1c(oc3ccc(F)cc3c1=O)C(=O)N2CCCOC(C)C (configuration not stated) | ? | 7% | / | 21µM* | /
COc1ccccc1/C=C1\SC(=S)N(CCC(=O)N2CCCCC2CCO)C1=O (configuration not stated) | ? | 9% | ? | 16µM* | -1%
O=C(Cn1ccc2ccccc2c1=O)N1CCN(c2cccc(Cl)c2)CC1 | ? | 4% | -3% | -13% | -24%
Nc1nc(Cl)nc2c1ncn2C1CC(O)C(CO)O1 (configuration not stated) | ? | / | / | 0.18µM* | /
C=C(C)CNC(=S)NNC(=O)c1ccncc1 | -26% | -3% | ? | 2% | -7%
CCOc1ccc(-c2cc(C(=O)N/N=C(\C)c3cccnc3)c3ccccc3n2)c(OCC)c1 | ? | 2%[56.1 µM] | ? | 15µM* | ?
